Screening data deposited in PubChem by several laboratories.
Gli-Sufu antag = antagonists of Gli-Sufu signaling; 0.74% of 340,000 active; Sufu-KO-LIGHT fibroblasts, Gli luciferase reporter luminescence; inhibition, % at 5 µM;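 active = inhibition above about 55%, limit read from the data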;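 note: 0% = DMSO-treated cells and 100% = wells with medium but no cells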
Jurkat NFkB inh = lowers PMA/ionomycin-induced NF-kB signal in Jurkat cells | PMA/ionomycin-induced NF-kB luciferase reporter, luminescence | inhibition, % at 4 µM | 0.53% of 330,000 active | AID 435003; in the data active = inhibition above about 50%
MITF TRPM1 inh = inhibitors of MITF-driven TRPM1 promoter in melanoma cells. SK-MEL-5 TRPM1 promoter luciferase, 24 h. inhibition, % at 12.5 µM. 0.83% of 330,000 active. AID 488899;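 active = mean inhibition across replicates of 60% or more, whatever share of single replicates reaches that level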
697 NFkB inh = lowers PMA/ionomycin-induced NF-kB signal in 697 B cells. 0.33% of 330,000 active. 697 B-cell NF-kB luciferase reporter, 16 h. AID 435022. inhibition, % at 4 µM; in the data active = inhibition above about 35%
LMP1 NFkB inh = Epstein-Barr LMP1 NF-kappaB reporter inhibition; 0.69% of 350,000 active; LMP1-induced NF-kappaB luciferase reporter cells, luminescence; AID 504558; inhibition, % at 12.5 µM; in the data active = inhibition above about 41%;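 note: 0% = neutral control wells and 100% = reference inhibitor control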
Shn3 3UTR inh = reduces Shn3 3'UTR luciferase signal in osteoblasts. Clone20 osteoblast Shn3 3'UTR firefly luciferase, 24 h. 0.52% of 360,000 active. inhibition, % at 12.5 µM. AID 588674;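 active = mean inhibition of at least 75% with every replicate also reaching 75%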;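 note: 0% = median of neutral control wells and 100% = pilot-screen positive control compound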
Jurkat NFkB conf = lowers PMA/ionomycin-induced NF-kB signal in Jurkat cells; shares compounds with Jurkat NFkB inh; Jurkat NF-kB luciferase, 16 h; inhibition, % at 4 µM; 27% of 2,700 active;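 active = inhibition reaching about 45% at 4 µM in either replicate, limit read from the data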;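 note: plate controls were PMA/ionomycin stimulated DMSO wells for no effect and unstimulated DMSO wells for full effect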
* marks the source's active call; other numbers are inactive results; ? = inconclusive; . = no result given. The list is not random: actives were taken first. Their share in the collection is about 2.3%.

SMILES | Gli-Sufu antag | Jurkat NFkB inh | MITF TRPM1 inh | 697 NFkB inh | LMP1 NFkB inh | Shn3 3UTR inh | Jurkat NFkB conf
O=C1C2C(C(=O)N1Cc1ccco1)C1C=CC2C12CC2 (configuration not stated) | 0 | 6 | 1 | 16 | 3 | -16 | .
Nc1nonc1-n1nnc(C(=O)N/N=C/c2ccccc2)c1CSc1ccccc1 | 5 | -9 | . | -7 | . | 17 | .
Cc1ccc(O)c(NC(=O)c2cc(-c3ccccc3)on2)c1 | 14 | 86* | -55 | -25 | -28 | -102 | 38
O=C(/C=C/Nc1ccc(F)cc1)c1ccc(Br)cc1 | -117 | -163 | -40 | -164 | -39 | -74 | 15
Cc1c(Cl)cccc1NS(=O)(=O)c1ccc(-c2ccc(=O)[nH]n2)o1 | -12 | -4 | 9 | -8 | -6 | -3 | .
COc1cc(-c2noc(C)c2/C=C/c2cccc([N+](=O)[O-])c2)cc(OC)c1OC | 26 | 62* | 13 | -3 | 28 | 41 | 51*
C/C(=N\NC(=O)c1c(Cl)c(C)nn1C)c1ccc(NC(=O)C2CCC2)cc1 | 48 | 62* | 26 | 2 | -15 | 11 | 17
COc1cc(O)c(C(CCN2CCN(c3ccccc3)CC2)c2ccc3c(c2)OCO3)c(OC)c1 (configuration not stated) | -2 | 10 | -10 | -12 | -4 | 20 | .
COc1ccc(S(=O)(=O)Cc2ccc(C(=O)N3CCN(c4cccc(C)c4)C(C)C3)o2)cc1 (configuration not stated) | -2 | 61* | 23 | -49 | 5 | 40 | 21
Cc1ccc(S(=O)(=O)c2c(C)c(C)c(C)[nH]c2=O)cc1 | 1 | -5 | -20 | 15 | 7 | 13 | .
Cc1ccc(C(=O)O)cc1NC(=S)NC(=O)Cc1ccccc1 | -21 | -4 | 1 | 8 | 1 | -8 | .
Cc1ccc(O)c(NC(=O)c2cc(C)no2)c1 | 15 | 3 | 4 | -62 | -31 | -3 | .
CC(C)c1ccc(-n2nc3ccc(N)cc3n2)cc1 | -92 | -169 | 16 | -95 | -30 | 28 | -41
CCOc1ccc(S(=O)(=O)N2c3ccccc3CC2C)cc1 (configuration not stated) | 8 | 71* | 11 | 10 | 0 | 5 | 51*
COc1ccc(C(=O)/C=C2/c3ccccc3CC(C)(C)N2C)cc1 | 34 | 61* | -6 | -48 | 3 | -9 | -9
CC1CCCCN1c1ncnc2ccccc12 (configuration not stated) | 22 | 23 | 24 | -60 | 2 | 53 | .
Cc1cccc(N2CCN(C(=O)c3ccc4[nH]c(C)c(C)c4c3)CC2)c1C | -4 | 56* | 28 | -37 | 21 | 1 | 52*
C=CCOc1nc2c(c(=O)n(C)c(=O)n2C)n1Cc1ccccc1Cl | 22 | 3 | 4 | -28 | 7 | ? | .
CC(C)CC(=O)NC(=S)Nc1ccc(S(=O)(=O)Nc2nccs2)cc1 | -10 | 20 | -1 | -14 | 2 | -22 | .
Clc1ccc(SCc2nc3ccccc3[nH]2)cc1 | -25 | -37 | -119 | -24 | -20 | -41 | .
Cc1cc(C(=O)COC(=O)c2nccnc2N)c(C)n1C | -56 | -8 | -58 | -68 | 8 | 1 | .
COc1cccc(N2CCN(S(=O)(=O)c3ccc4c(c3)oc(=O)n4C)CC2)c1 | 8 | -1 | -12 | -32 | -4 | 64 | .
COc1cc(Cn2c(-c3nonc3N)nc3ccccc32)ccc1C | 4 | 62* | 37 | 6 | 2 | . | 46
c1ccc(CN2CCC(Nc3ncnc4sccc34)CC2)cc1 | -15 | 58* | -3 | -11 | -7 | 14 | 35
O=C(OCC1COC(c2ccccc2)(c2ccccc2)O1)c1ccccc1 (configuration not stated) | 2 | . | -1 | . | -2 | -12 | .
SMILES | Gli-Sufu antag | Jurkat NFkB inh | MITF TRPM1 inh | 697 NFkB inh | LMP1 NFkB inh | Shn3 3UTR inh | Jurkat NFkB conf
COc1cc2cnc(-c3ccccc3)cc2cc1OC | -8 | -4 | -12 | 0 | 4 | -55 | .
Cc1cc(=O)nc2c3ccccc3n(C(C)C(=O)Nc3c(F)c(F)c(F)c(F)c3F)n12 (configuration not stated) | 7 | -4 | -15 | 11 | 0 | 8 | .
COC(=O)CC(C(=O)Nc1cc(C(=O)OC)cc(C(=O)OC)c1)N1CCN(C)CC1 (configuration not stated) | -4 | -10 | -2 | 12 | -1 | 15 | .
COc1ccc(Cl)cc1NC(=O)N1CCN(c2ccccc2OC)CC1 | 4 | 3 | -10 | 12 | -5 | 12 | .
O=C(c1ccco1)N1CCN(c2cc(C(F)(F)F)nc3ncnn23)CC1 | -1 | 5 | -12 | 24 | -1 | 4 | .
O=C1CC(c2cccc([N+](=O)[O-])c2)c2cc3c(cc2N1)CCC3 (configuration not stated) | 15 | 25 | 30 | 2 | 5 | 55 | .
Cc1ccc(NS(=O)(=O)c2ccc(-c3cnc(C4CC4)o3)cc2)c(C)c1 | 21 | 54* | 8 | -28 | 15 | 10 | 61*
CC1=C/C(=N\OS(=O)(=O)c2ccccc2)C(C)=CC1=O | 3 | 51* | 34 | -13 | 9 | 93* | 28
Cc1ccc(NC(=O)c2cccnc2)cc1S(=O)(=O)N1CCOCC1 | 3 | -5 | -3 | 3 | 0 | 4 | .
CCOC(=O)C1CCCN(c2c(Nc3ccc(C)c(C)c3)c(=O)c2=O)C1 (configuration not stated) | 2 | 22 | 1 | 2 | -6 | -56 | .
CCCC(=O)NC(c1cccs1)c1cc([N+](=O)[O-])c2cccnc2c1O (configuration not stated) | -1 | . | 5 | . | 2 | 21 | .
Cc1nc(-c2ccccc2)cc(N2CCCC2)n1 | -6 | 8 | 0 | -1 | 7 | -16 | .
CCCCOc1ccccc1C1CC(=O)NC2=C1C(=O)CCC2 (configuration not stated) | 39 | 62* | 25 | -23 | 7 | 11 | 50*
O=C(Cc1nc(-c2ccc(Br)s2)cs1)NCCN1CCOCC1 | 9 | 6 | 7 | -13 | 8 | 3 | .
CN1/C(=C/C=C(/C#N)C(N)=O)C(C)(C)c2ccccc21 | 7 | 61* | 8 | -86 | -7 | -8 | 10
CCCCCCCCCCOC(=O)Cn1c(COc2ccc(Cl)cc2)[n+](C)c2ccccc21 | 68* | 33 | 28 | -1 | 7 | 96* | .
CCc1cc2c(=O)nc3n(c2s1)Cc1ccccc1/C3=C(/O)c1cccc([N+](=O)[O-])c1 | 2 | 69* | -14 | -108 | -6 | -24 | 51*
COc1ccc(-c2nnc3n2N=C(C)CS3)cc1 | 4 | -2 | 9 | 6 | -1 | -9 | .
